Screening data from PubChem BioAssay.
An excerpt weighted towards active compounds, which were near 3% of everything screened.
ClpP mod: qHTS Assay for Activators of ClpP; ATP-dependent Clp protease proteolytic subunit (Bacillus subtilis (strain 168)), P80244; purified B. subtilis ClpP, FRET peptide cleavage, 20 min; Potency, µM (doses to about 57.5 µM), inactives show top-dose activity change, negative = active; 340,000 tested, 1.9% active; AID 651965, 2013; active = well fitted falling curve with a large enough effect; inconclusive = small, poorly fitted or top-dose-only effect; inactive = no such curve, though single readings can be large or run the other way; note: potency is the fitted concentration of half-maximal effect; the source files actives as falling curves though it sought activators and does not explain the sign; nearly all actives have a fitted effect of over 65% in size
Target sequence (P80244 whole entry, looked up): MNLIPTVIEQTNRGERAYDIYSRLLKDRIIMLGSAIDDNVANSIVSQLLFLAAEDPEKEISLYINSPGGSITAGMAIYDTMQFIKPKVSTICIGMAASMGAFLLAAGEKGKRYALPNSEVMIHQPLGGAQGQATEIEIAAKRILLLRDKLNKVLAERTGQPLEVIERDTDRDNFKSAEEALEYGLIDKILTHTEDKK
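ClpP 10 microg/mL final, pH 8 Tris/KCl buffer with BSA, glycerol, Tween-20; compound pinned in; FRET-FV substrate; RT 20 min; Ex320/Em430; ΔFRET vs ADEP 5.8 microM, DMSO, no enzyme.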
LDHA inh: LDHA (human) enzyme inhibition | P00338 | purified LDHA, NADH/diaphorase-resazurin fluorescence; stronger effect = lower value | activity change, % (values are at about 110 or 230 µM) | 480,000 tested, 0.15% active | AID 1347041; in the data active = activity change below about -30%; inconclusive = mostly about -25% to -30%;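 note: plate controls were DMSO wells for no effect and wells without enzyme for full effect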
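Remaining NADH was detected by diaphorase (0.133 mg/mL) converting 37 µM resazurin to fluorescent resorufin, read at 0 and 20 minutes. The preceding 5-minute room-temperature reaction used 2 nM LDHA, 0.2 mM sodium pyruvate and 0.06 mM NADH at pH 7.4.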
KCNH2 3.1 block: blocks the human KCNH2 3.1 channel isoform. U2OS KCNH2 3.1, thallium flux FluxOr; stronger effect = lower value. activity change, % (tested at about 1.8 µM). 340,000 tested, 0.95% active. AID 720553;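 active = maximum activity change below -70%; inconclusive = maximum activity change from -70% to -50%; inactive = maximum activity change above -50%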;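 note: thallium influx rate constant from kinetic fluorescence after stimulation buffer; % is set by controls: 0 for no effect and ±100 for the full control effect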
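Normalized rate constant (relative to positive and negative DMSO controls) derived from a 2 min kinetic fluorescence read after stimulation; U2OS cells expressing the 3.1 isoform via virus at 1.77 x 10^8 /mL.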
Chronic BCR inh: inhibitors of chronic active B-cell receptor signaling. Potency, µM (titrated, usually from 46.1 µM), for inactives: top-dose activity change, negative = inhibition, most hits filed as inhibitors. ABC-DLBCL IkBa-CBG/CBR reporter, luminescence ratio, 4 h. 340,000 tested, 0.05% active. AID 493014; active = well fitted inhibition curve with a large enough effect in the signal ratio, with a control signal flat, not every such curve was filed as active; inconclusive = small, poorly fitted or top-dose-only effect, or effect the other way, or a change in a side signal; the % refers to the signal ratio;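 note: potency is the fitted concentration of half-maximal effect; plate controls were basal doxycycline-induced cells for no effect and cells given 10 µM MG132 for full effect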
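Doxycycline induced both beetle luciferases in TMD8 lymphoma cells; IKK-driven degradation limits the IkappaBalpha-fused green signal, while red luminescence normalises for cell number and nonspecific effects. Compounds tested up to 46 uM, 4 hrs.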
ALOX12 inh: ALOX12 (human) lipoxygenase inhibition; 580,000 tested, 1.1% active; P18054; Potency, µM (doses to about 108 µM), for inactives: at the top dose activity change, negative = inhibition, actives largely listed as inhibitors; purified 12hLO, xylenol orange hydroperoxide absorbance; AID 1671190; active = well fitted inhibition curve with a large enough effect; inconclusive = small, poorly fitted or top-dose-only effect, or another doubt; inactive = no such curve, though single readings can be large or run the other way; note: potency is the fitted concentration of half-maximal effect; % is set by controls: 0 for no effect and ±100 for the full control effect
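Purified human 12hLO (150 nM final) in 25 mM Hepes, 0.01% Triton X-100, pH 7.0 was preincubated 15 min at room temperature with compound. Then 40 uM arachidonic acid was added, 30 min. Hydroperoxide was read by Fe-XO absorbance ratio 573/405 nm.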
KCNH2 WT inh: KCNH2 (human, wildtype) channel inhibition; Q12809; U2OS, BacMam KCNH2, thallium flux FluxOr; stronger effect = lower value; activity change, % at 1.84 µM; 340,000 tested, 0.37% active; AID 720551;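 active = maximum activity change below -70%; inconclusive = maximum activity change between -70% and -50%; inactive = maximum activity change above -50%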; note: % is set by controls: 0 for no effect and ±100 for the full control effect
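U2OS cells transduced with wild-type KCNH2 virus are loaded with FluxOr dye for 45 min, and thallium flux is measured in kinetic reads before and after stimulation buffer. Rate constants are normalized to DMSO controls.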
* hit, by the source's call; i = inactive; ? = inconclusive; . = no result shown; [ ] = another dose, or the depositor's remark.

SMILES | ClpP mod | LDHA inh | KCNH2 3.1 block | Chronic BCR inh | ALOX12 inh | KCNH2 WT inh
O=C(OC1CCCCC1=O)c1ccccc1I (stereo not given) | . | -1.4 | . | . | -24.2% | .
CC1(C)C2CCC1(CS(=O)(=O)N1CCOCC1)C(=O)C2 (stereo not given) | 0.3% | -3.8 | -70.1* | -7.9% | -6.2% | 6.9
CCCOc1ccc(CNC(=O)CS(=O)(=O)Cc2nc(-c3ccccc3C)oc2C)cc1 | . | 18.9 | . | . | -5.0% | .
CCOC(=O)C1CCCN(C(=O)c2cnc3cc(C)nn3c2)C1 (stereo not given) | . | . | . | . | -6.9%[176 µM] | .
CCCCCCCCn1c2c(c(=N)c3ccccc31)CCC2 | . | -9.3 | -25.9 | 12.2% | ? | -11.7
COc1cccc(CC(=O)N2CCCC3(C2)NC(=O)N(Cc2ccccc2)C3=O)c1 (stereo not given) | . | . | . | . | 1.5% | .
Cn1c(=O)c2ccnn2c2ccc(C(=O)Nc3ccc4c(c3)OCCO4)cc21 | . | . | . | . | 9.4% | .
O=C(CN1CCN(Cc2ccccc2)CC1)Nc1ccccc1-c1ccccc1 | . | -18.6 | -45.4 | -6.5% | -14.1% | -74.3*
O=C(Nc1ccccc1)c1cccc(OCc2ccccc2)c1 | . | 10.0 | . | . | -23.1% | .
COC(=O)C1=C(C)N(Cc2ccccc2)C(=S)NC1c1ccc(Cl)cc1 (stereo not given) | . | . | . | . | 35.5µM* | .
Cc1c(CC(=O)O)c(=O)oc2c(C)c3occ(-c4ccccc4)c3cc12 | 7.1% | -2.3 | 12.0 | -0.2% | 0.0% | 11.2
COc1cccc2cc(-c3nc(-c4ccccc4)cs3)c(=O)oc12 | . | 32.0 | . | . | 7.4% | .
S=C(Nc1ccccc1I)NC1CC1 | . | -0.1 | . | . | ? | .
Fc1ccc(-c2cc(-c3cccs3)cc(-c3ccccc3)n2)cc1 | 28.2µM* | 0.5 | 9.6 | -2.2% | 28.7% | -4.5
N#Cc1nc(-c2ccc(OCc3ccccc3)cc2)oc1NCCN1CCOCC1 | . | 3.1 | . | -9.4% | -12.7% | .
CCc1cc(C=NC2CCCCC2)c(O)s1 | 3.7% | 1.8 | 11.4 | ? | 0.0% | -135.3*
COc1cc(COc2ccc3c(C)c(Cc4ccccc4)c(=O)oc3c2C)cc(OC)c1OC | 15.8µM* | -4.3 | -9.5 | 0.1% | -6.7% | -11.4
Cc1ccc(NC(=O)c2ccccc2NS(=O)(=O)c2ccc(F)cc2)cc1S(=O)(=O)N1CCCCC1 | 31.6µM* | -2.2 | -1.7 | ? | -4.7% | -13.0
CC(C)CNC(=O)C(=O)Nc1ccc2cc[nH]c2c1 | . | 2.5 | . | . | 35.5µM* | .
Cc1c(C(=O)N2CCCCCC2)sc2nc(-c3ccc(F)cc3)cn12 | . | 3.6 | . | . | ? | .
NC(=O)[C@H](CC1CCCCC1)NC(=O)[C@@H]1CN(S(=O)(=O)c2ccccc2)CCN1C(=O)c1cccs1 | . | . | . | . | 20.0% | .
COc1cc(/C=C(/C#N)c2ccccn2)cc(OC)c1OC(F)F | . | 4.3 | . | . | ? | .
CC(=O)c1ccc(NC(=O)C2(c3ccc(Br)cc3)CCCC2)cc1 | . | -1.6 | . | . | ? | .
COc1ccc(C(=S)N2CCOCC2)cc1OC(=O)c1ccc([N+](=O)[O-])cc1 | . | 7.4 | -41.0 | 3.0% | 25.1µM* | 39.5
COC(=O)C(Br)(C(=O)OC)C(OC)(C(=O)OC)C(=O)OC | . | 1.2 | . | . | 0.708µM* | .
SMILES | ClpP mod | LDHA inh | KCNH2 3.1 block | Chronic BCR inh | ALOX12 inh | KCNH2 WT inh
CC1=CC(c2ccc(Cl)cc2)n2nc(N3C(=O)CCC3=O)nc2N1 (stereo not given) | 10µM* | 4.6 | -5.5 | 11.6% | . | -0.8
CCOc1cc2c(cc1/C=C1\NC(=O)NC1=O)OCO2 | . | 15.1 | . | . | -4.8% | .
O=C(NC(c1ccc(Cl)cc1)c1cccnc1)c1ccccc1 (stereo not given) | . | ? | . | . | -27.6% | .
Cc1nc(Cl)c(C(=O)O)c(C)c1Cl | . | 6.6 | . | . | ? | .
c1ccc(-c2cc(-c3ccncc3)nc3ccc4ccccc4c23)cc1 | 22.4µM* | -6.3 | 1.4 | -0.3% | -4.8% | -6.2
Cc1ccc(O)c(-c2cc3ccccc3[nH]2)c1 | 14.1µM* | 10.3 | -10.7 | ? | ? | 29.9
CCOP(=O)(OCC)c1nc(-c2ccc([N+](=O)[O-])cc2)oc1NCc1ccc(C)cc1 | . | 4.7 | . | . | 10µM* | .
COc1cc(NC(=O)c2cc(Cl)ccc2Cl)ccc1NC(=O)c1cc2ccccc2o1 | 28.2µM* | 1.5 | . | . | -12.5% | .
CC1(C)C(c2ccccc2)=NC(c2ccc(Br)cc2)N1O (stereo not given) | -3.0% | 0.2 | 0.5 | ? | 7.94µM* | -10.5
O=C1NCc2ccccc2CC12CCN(Cc1ccccc1F)C2 (stereo not given) | . | . | . | . | 6.2%[6.33 µM] | .
Cc1cccc(N2CCN(C(=O)c3ccc(CNS(=O)(=O)c4ccc5ccccc5c4)cc3)CC2)c1 | . | 2.5 | . | . | ? | .
c1ccc2oc(-c3ccnc4nc(C5CCC5)nn34)cc2c1 | . | . | . | . | -8.6% | .
Cc1ccc2c(c1)-c1cc(C)nn1C(c1ccc3c(c1)OCO3)N2 (stereo not given) | 12.6µM* | -1.6 | -9.4 | 7.4% | -5.4% | -0.1
CCCCOc1ncnc2c1[nH]c1ccc(OCC)cc12 | -29.2% | -2.6 | 2.8 | ? | 3.2% | 3.2
CC(C)C(NC(=O)c1cccc(CS(C)(=O)=O)c1)c1ccc(F)cc1 (stereo not given) | . | -9.7 | . | . | -25.8% | .
CCCNC(=O)NC(=O)CN(Cc1ccc(C(F)(F)F)cc1)C1CC1 | . | 6.0 | . | . | ? | .
CC(=O)Nc1c(C)noc1/C=C\c1ccc(C)c(S(=O)(=O)Nc2cccc(C)c2C)c1 | . | 0.1 | . | . | -7.5% | .
Cc1oc2cc(OCC(=O)O)ccc2c(=O)c1Oc1ccccc1Br | . | -3.3 | . | . | 31.6µM* | .
COC(=O)C(Cl)(C(=O)OC)C(OC)(C(=O)OC)C(=O)OC | . | 1.6 | . | . | -17.8% | .
O=C(NCCNC(=O)c1ccccc1Br)c1ccccc1Br | -1.6% | -4.0 | -114.5* | -6.3% | 12.4% | -6.1
CCCCN(C(=O)c1ccc2c(c1)OCO2)C1CCS(=O)(=O)C1 (stereo not given) | . | -2.0 | -76.5* | 3.1% | 0.9% | 1.3
